Experimental findings from the supplement of paper PMC6658780 are described below.

Where a name gives a salt, the structure may show the parent alone. ± gives the standard deviation of the averaged measurements.

The test system of test [1] is Klebsiella pneumoniae KPC-119. The experiment in a line: percent growth inhibition of drug alone vs DMSO control; higher = more growth inhibition. The following applies: antibiotic (0.125x MIC): none (0.1% DMSO).
Test [2] deals with Klebsiella pneumoniae NCTC-13439. Described as above. The following applies: antibiotic (0.125x MIC): none (0.1% DMSO).
The subject of test [3] is Klebsiella pneumoniae KPC-119. The experiment in a line: percent growth inhibition of drug + antibiotic vs DMSO control; higher = more growth inhibition.
In test [4] the test system is Klebsiella pneumoniae NCTC-13439. Described as above.
Test [5] concerns Escherichia coli ATCC BAA-2469. Described as above. The following applies: 7 µM. On the procedure:
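Prestwick drugs tested at 20 uM and 7 uM with an antibiotic at 0.125x MIC (16 mg/L when MIC >128 mg/L) against E. coli ATCC BAA-2469 (NDM-1) in CAMHB, 384-well plates, duplicate runs. Percent growth inhibition was computed from OD600 (24 h minus 0 h) relative to DMSO wells. Drug + DMSO-only wells are also given. […]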

[6] abbreviates: antibiotic (0.125x MIC): colistin, 20 µM.
Setting [7] is: antibiotic (0.125x MIC): meropenem, 7 µM.
Setting [8] is: antibiotic (0.125x MIC): meropenem, 20 µM.
The mark [9] stands for this setting: antibiotic (0.125x MIC): ciprofloxacin, 7 µM.
Where [10] appears, read: antibiotic (0.125x MIC): ciprofloxacin, 20 µM.
[11] abbreviates: antibiotic (0.125x MIC): gentamicin.
The mark [12] stands for this setting: antibiotic (0.125x MIC): colistin, 7 µM.
Where [13] appears, read: antibiotic (0.125x MIC): gentamicin, 7 µM.
[14] abbreviates: antibiotic (0.125x MIC): tigecycline, 7 µM.
The mark [15] stands for this setting: antibiotic (0.125x MIC): tigecycline, 20 µM.
The mark [16] stands for this setting: antibiotic (0.125x MIC): gentamicin, 20 µM.

As for `O=c1[nH]c(=O)n([C@H]2C[C@H](O)[C@@H](CO)O2)cc1F` [Floxuridine], the “percent growth inhibition of drug alone” value in test [1] (7 µM) worked out at 34.2 ± 2.8%; in test [1] (20 µM) it was 92.8 ± 5.4%; in test [2] (7 µM), 43.4 ± 0.88%; in test [2] (20 µM), 99.63 ± 0.17%. Moreover, the percent growth inhibition in test [3] (setting [6]) is 98.9 ± 1.5%; in test [3] (setting [7]), 89.6 ± 10%; in test [3] (setting [8]), 98.5 ± 1.4%; in test [4] (setting [9]), 64.6 ± 15%; in test [4] (setting [10]) it was 99.05 ± 0.42%.
With `CCOC(=O)c1ccc(N)cc1` [Benzocaine], in test [5] (setting [11]), the percent growth inhibition came out at 0.573 ± 3.1%.
In the case of `NC[C@@H]1O[C@H](O[C@H]2[C@@H](O)[C@H](O[C@@H]3[C@@H](O)[C@H](N)C[C@H](N)[C@H]3O[C@H]3O[C@H](CO)[C@@H](O)[C@H](O)[C@H]3N)O[C@@H]2CO)[C@H](N)[C@@H](O)[C@@H]1O` [Paromomycin sulfate], the “percent growth inhibition of drug alone” value in test [1] (7 µM) was -0.033 ± 0.073%; in test [1] (20 µM), 41.3 ± 0.58%; in test [2] (7 µM), 11.4 ± 2.6%; in test [2] (20 µM) it was 43.7 ± 12%. Moreover, the percent growth inhibition in test [3] (setting [12]) is 12.7 ± 6.7%; in test [3] (setting [13]) it was 8.59 ± 1.5%; in test [4] (setting [14]), 6.3 ± 3%.
Turning to `CC1=C(/C=C/C(C)=C/C=C/C(C)=C/C(=O)O)C(C)(C)CCC1` [Retinoic acid], the “percent growth inhibition of drug alone” value in test [1] (7 µM) was 1.08 ± 2.4%; in test [1] (20 µM) it was 0.222 ± 2%. Besides, the percent growth inhibition in test [3] (setting [6]) is -10.3 ± 2.1%.
For the molecule `OCCOCCN1CCN(C2=Nc3ccccc3Sc3ccccc32)CC1` [Quetiapine hemifumarate], the “percent growth inhibition of drug alone” value is -3.12 ± 4% in test [1] (7 µM), -3.25 ± 2.9% in test [1] (20 µM), -15.6 ± 19% in test [2] (7 µM) and -5.29 ± 6.1% in test [2] (20 µM). In addition, the percent growth inhibition is -8.06 ± 1.8% in test [3] (setting [6]), -9.2 ± 16% in test [4] (setting [14]) and -7.45 ± 10% in test [4] (setting [15]).
Consider `CC(Cc1cccc(C(F)(F)F)c1)NCCOC(=O)c1ccccc1` (stereo unspecified) [Benfluorex], for which the figures for the “percent growth inhibition of drug alone” value in test [1] (7 µM) and in test [1] (20 µM) were 1.43 ± 3% and -0.224 ± 0.36%, respectively. Moreover, the percent growth inhibition in test [3] (setting [6]) is 4.58 ± 2.8%.
For the molecule `O=C(O)c1cn(-c2ccc(F)cc2)c2cc(N3CCNCC3)c(F)cc2c1=O` [Sarafloxacin], the “percent growth inhibition of drug alone” value in test [1] (7 µM) stood at 56.9 ± 1.9%; in test [1] (20 µM) it was 98.9 ± 1.1%; in test [2] (7 µM), 19.6 ± 1.8%; in test [2] (20 µM) it was 98.4 ± 1.6%. The percent growth inhibition worked out at 99.81 ± 0.1% in test [3] (setting [13]); 99.82 ± 0.22% in test [3] (setting [16]); 99.613 ± 0.042% in test [3] (setting [7]); 83.6 ± 19% in test [3] (setting [8]); 59.24 ± 0.15% in test [4] (setting [9]); 99.59 ± 0.23% in test [4] (setting [10]). The percent growth inhibition in test [4] (setting [14]) was found to be 50 ± 14%; in test [4] (setting [15]), 99.57 ± 0.39%.
On to `O=C(Nc1ccc([N+](=O)[O-])cc1Cl)c1cc(Cl)ccc1O` [Niclosamide], for which the percent growth inhibition in test [5] (setting [11]) came out at 10.1 ± 2%.
Take `Nc1ccn([C@@H]2O[C@H](CO)[C@@H](O)C2(F)F)c(=O)n1` [Gemcitabine]: the percent growth inhibition in test [5] (antibiotic (0.125x MIC): ciprofloxacin) turned out to be 23.1 ± 11%.
Turning to `CCOC(=O)OC(C)OC(=O)[C@@H]1N2C(=O)[C@@H](NC(=O)[C@H](N)c3ccccc3)[C@H]2SC1(C)C` (stereo partly specified) [Bacampicillin hydrochloride], the entries for the “percent growth inhibition of drug alone” value in test [1] (7 µM) and in test [1] (20 µM) were 0.511 ± 1.4% and -0.333 ± 0.47%, respectively. Further, the percent growth inhibition in test [3] (setting [12]) is -4.19 ± 0.78%.
On to `CN[C@@H]1[C@@H](O[C@H]2O[C@H](CO)[C@@H](N)[C@H](O)[C@H]2O)OC2C[C@@H](N)[C@@H](O[C@H]3[C@H](O)[C@@H](O)[C@H](N)C[C@@H]3N)OC2[C@@H]1O` (stereo partly specified) [Apramycin], for which the “percent growth inhibition of drug alone” value in test [1] (7 µM) was determined as 4.95 ± 5.6%; in test [1] (20 µM), 52.9 ± 1.4%; in test [2] (7 µM) it was 4.78 ± 15%; in test [2] (20 µM), 88 ± 17%. Besides, the percent growth inhibition in test [3] (setting [13]) is 27.9 ± 0.46%; in test [3] (setting [16]), 99.968 ± 0.004%; in test [4] (setting [14]), 35.7 ± 13%; in test [4] (setting [15]) it was 100 ± 0.19%.
As for `CO[C@H]1/C=C/O[C@@]2(C)Oc3c(C)c(O)c4c(O)c(c5c(nc6cc(C)ccn65)c4c3C2=O)NC(=O)/C(C)=C\C=C\[C@H](C)[C@H](O)[C@@H](C)[C@@H](O)[C@@H](C)[C@H](OC(C)=O)[C@@H]1C` [Rifaximin], the “percent growth inhibition of drug alone” value turned out to be 18.5 ± 1.3% in test [1] (7 µM), 71.9 ± 2.4% in test [1] (20 µM), 1.28 ± 0.063% in test [2] (7 µM) and 17.5 ± 13% in test [2] (20 µM). The percent growth inhibition in test [3] (setting [12]) was 99.23 ± 0.84%; in test [4] (setting [9]), -1.2 ± 3.8%; in test [4] (setting [10]), 50.5 ± 1.9%; in test [4] (setting [14]), 7.05 ± 5.2%; in test [4] (setting [15]), 50.7 ± 4%.
Take `COc1ccc2c(c1)c(CC(=O)OCC(=O)O)c(C)n2C(=O)c1ccc(Cl)cc1` [Acemetacin]: in test [5] (setting [11]), the percent growth inhibition was 2.64 ± 1.7%.
In the case of `CO[C@H]1/C=C/O[C@@]2(C)Oc3c(C)c(O)c4c(c3C2=O)C2=NC3(CCN(CC(C)C)CC3)NC2=C(NC(=O)/C(C)=C\C=C\[C@H](C)[C@H](O)[C@@H](C)[C@@H](O)[C@@H](C)[C@H](OC(C)=O)[C@@H]1C)C4=O` [Rifabutin], the “percent growth inhibition of drug alone” value in test [1] (7 µM) came to 8.64 ± 2.6%; in test [1] (20 µM), 73.8 ± 3.7%; in test [2] (7 µM) it was 5.74 ± 2.1%. Moreover, the percent growth inhibition was 97.8 ± 1.9% in test [3] (setting [12]); 98.1 ± 2.2% in test [3] (setting [6]); 41.8 ± 7% in test [3] (setting [13]); 99.4 ± 0.45% in test [3] (setting [16]); 99.645 ± 0.017% in test [3] (setting [8]); 21.5 ± 7.5% in test [4] (setting [9]). Also, in test [4] (setting [15]), the percent growth inhibition was found to be 30.9 ± 7.2%.
With `CCN(CC)CCOC(=O)C1(C2CCCCC2)CCCCC1` [Dicyclomine hydrochloride], the “percent growth inhibition of drug alone” value is 0.63 ± 2% in test [1] (7 µM) and 2.04 ± 2.2% in test [1] (20 µM). The percent growth inhibition in test [3] (setting [6]) was -2.28 ± 7.1%.
On to `CC(=O)OC[C@H]1O[C@@H]([S-])[C@H](OC(C)=O)[C@@H](OC(C)=O)[C@@H]1OC(C)=O.CCP(CC)CC.[Au+]` [Auranofin], for which the “percent growth inhibition of drug alone” value in test [1] (7 µM) was found to be 10 ± 0.89%; in test [1] (20 µM) it was 50.22 ± 0.3%; in test [2] (7 µM), 9.98 ± 8.3%; in test [2] (20 µM), 22.6 ± 13%. Further, the percent growth inhibition was found to be 101 ± 3.5% in test [3] (setting [12]); 96.14 ± 0.42% in test [3] (setting [6]); 33.2 ± 9.4% in test [3] (setting [13]); 99.78 ± 0.2% in test [3] (setting [16]); 98.3 ± 1.4% in test [3] (setting [7]); 99.5 ± 0.13% in test [3] (setting [8]). In test [4] (setting [9]), the percent growth inhibition is 10.8 ± 5.5%.
Take `CN(C)CCOC(c1ccc(Cl)cc1)c1ccccn1` (stereo unspecified) [Carbinoxamine maleate salt]: the “percent growth inhibition of drug alone” value in test [1] (7 µM) is -6.88 ± 0.94%; in test [1] (20 µM), -3.08 ± 0.79%. The percent growth inhibition in test [3] (setting [6]) was -10.7 ± 4.1%.
On to `CN(C)c1ccc(O)c2c1C[C@H]1C[C@H]3[C@H](N(C)C)C(O)=C(C(N)=O)C(=O)[C@@]3(O)C(O)=C1C2=O` [Minocycline hydrochloride], for which the “percent growth inhibition of drug alone” value amounted to 10.9 ± 1.6% in test [1] (7 µM), 52.8 ± 2.3% in test [1] (20 µM), 3.05 ± 3.2% in test [2] (7 µM) and 6.86 ± 3.9% in test [2] (20 µM). Besides, the percent growth inhibition in test [3] (setting [12]) is 97.33 ± 0.15%; in test [3] (setting [6]), 97.8 ± 1.9%; in test [3] (setting [13]), 6.41 ± 2.8%; in test [3] (setting [16]), 95.3 ± 1.8%; in test [4] (setting [14]), -1.9 ± 6.7%; in test [4] (setting [15]), 49.8 ± 7.5%.
Consider `CC[C@H]1OC(=O)[C@H](C)[C@@H](O[C@H]2C[C@@](C)(OC)[C@@H](O)[C@H](C)O2)[C@H](C)[C@@H](O[C@@H]2O[C@H](C)C[C@H](N(C)C)[C@H]2O)[C@](C)(O)C[C@@H](C)CN(C)[C@H](C)[C@@H](O)[C@]1(C)O` [Azithromycin], for which the “percent growth inhibition of drug alone” value in test [1] (7 µM) was 5.21 ± 1.8%; in test [1] (20 µM), 21.1 ± 1%; in test [2] (7 µM), 55.2 ± 6.6%; in test [2] (20 µM), 74.4 ± 19%. Also, the percent growth inhibition in test [3] (setting [12]) was 40.9 ± 12%; in test [3] (setting [6]), 98.78 ± 0.7%; in test [4] (setting [9]), 44.5 ± 5.6%; in test [4] (setting [10]), 99.666 ± 0.042%; in test [4] (setting [14]) it was 64.2 ± 2.8%.
